Luciferase inh: Firefly luciferase inhibition profiling of diverse chemical library using quantitative high-throughput screening | 2.5% of 76,000 active | AID 1347043, 2019 | Luciferin 4-monooxygenase (Photinus pyralis), P08659 | purified P. pyralis luciferase, luminescence, biochemical | Potency, µM (top dose mostly 115 µM), hits mostly inhibitors; further: nearly all actives have a fitted effect of over 65% in size
Target sequence (P08659 whole entry, looked up): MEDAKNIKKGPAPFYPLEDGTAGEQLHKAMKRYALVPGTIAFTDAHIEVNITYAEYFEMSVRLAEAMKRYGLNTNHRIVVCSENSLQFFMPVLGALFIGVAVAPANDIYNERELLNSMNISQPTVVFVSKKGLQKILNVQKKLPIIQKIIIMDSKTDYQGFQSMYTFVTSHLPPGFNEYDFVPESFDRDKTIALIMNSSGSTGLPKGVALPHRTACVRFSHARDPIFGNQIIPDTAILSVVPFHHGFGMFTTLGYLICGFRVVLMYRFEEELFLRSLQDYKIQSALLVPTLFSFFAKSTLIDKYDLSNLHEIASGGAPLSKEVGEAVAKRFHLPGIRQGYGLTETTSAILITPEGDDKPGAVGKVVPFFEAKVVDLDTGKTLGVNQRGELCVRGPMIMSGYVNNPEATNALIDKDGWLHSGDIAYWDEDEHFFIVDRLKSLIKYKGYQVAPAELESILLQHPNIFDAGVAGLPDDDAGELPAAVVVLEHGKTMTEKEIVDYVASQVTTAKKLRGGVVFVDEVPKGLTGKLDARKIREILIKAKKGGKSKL
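Luminescence read by CCD imager after adding enzyme (10nM final) to wells holding compound, titrated in qHTS. Substrates 10uM each D-luciferin and ATP; buffer 50mM Tris acetate pH 7.5, 10mM Mg acetate, Tween-20, BSA.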
HEK cytotox: Cytotoxic Profiling in HEK 293 Cell Line of Diverse Libraries Using Quantitative High-Throughput Screening. 6.6% of 94,000 active. AID 1345083, 2018. HEK 293 viability, ATP luminescence (CellTiter-Glo), 48-72 h. Potency, µM (titrated, usually from 115 µM), hits mostly inhibitors; further: nearly all actives have a fitted effect of over 60% in size
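CellTiter-Glo luminescence (cellular ATP) was read after 48 or 72 hr of compound exposure at 37 degree Celsius. Cells were HEK 293 plated at 250 cells/well.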
IP6K1 inhibitor: Primary qHTS assay for small molecule inhibitors of Inositol hexaphosphate kinase 1 (IP6K1). IP6K1 kinase, ADP-Glo luminescence, 2 h; hits give low values. activity change, % (series mostly up to about 58 µM). 0.81% of 140,000 active. AID 1645851, 2021; in the data active means activity change below about -25%
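ADP-Glo luminescence measures ADP made by human IP6K1 during a 2 h RT reaction with ATP/IP6 (mix at 1.3 mM/130 uM); top library doses 57.5 and 19.1 uM final.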
SNCA viab count: GF-AFC viability counterscreen for inhibitors of alpha-synuclein gene (SNCA) expression | HEK-293-SNCA-luc viability, GF-AFC fluorescence, 24 h | Potency, µM (highest dose often 57.1 µM), actives largely listed as cytotoxic | 0.12% of 150,000 active | AID 1671193, 2021; further: nearly all actives have a fitted effect of over 30% in size
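Cytotoxicity counterscreen: after 24 h compound treatment of genome-edited SNCA-luciferase HEK-293 cells, live-cell protease substrate GF-AFC read by fluorescence after 30 min; activity scaled between DMSO (0%) and medium-only (-100%), curves Hill-fitted.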
SNCA expr inh: Primary qHTS assay for inhibitors of alpha-synuclein gene (SNCA) expression. Potency, µM (titrated, usually from 57.2 µM), actives largely listed as inhibitors. HEK-293 SNCA-luciferase knock-in, luminescence, 24 h. AID 1671194, 2021. 0.17% of 140,000 active; further: nearly all actives have a fitted effect of over 45% in size
3T3 cytotox: Cytotoxic Profiling in NIH 3T3 Cell Line of Diverse Libraries Using Quantitative High-Throughput Screening; NIH 3T3 viability, CellTiter-Glo ATP luminescence, 48-72 h; Potency, µM (series often up to 96.7 µM), most hits filed as inhibitors; 4.3% of 94,000 active; AID 1345082, 2018; further: nearly all actives have a fitted effect of over 55% in size
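Cytotoxicity is measured as loss of cellular ATP: NIH 3T3 cells (400/well) are exposed to compound for 48 or 72 hr at 37 °C, then CellTiter-Glo luminescence is imaged after 10 min at room temperature.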
Hits are given with their value; . = inactive; ? = inconclusive; / = no result given; [ ] = remark or other dose. Shown are actives, neighbours in structure and some others; about 7.3% of the full set was active somewhere. Unless noted, the call rests on the fitted dose curve; in most records, active means well fitted curve in the direction sought with a large enough effect; inconclusive means small, poorly fitted or top-dose-only effect, or another doubt; inactive means no such curve, though single readings can be large; an effect the other way counts as inactive or inconclusive.

SMILES	Luciferase inh	HEK cytotox	IP6K1 inhibitor	SNCA viab count	SNCA expr inh	3T3 cytotox
CCc1ccc(CNC(=O)c2cc3n(n2)CC(c2ccc4c(c2)OCO4)OC3)cc1 (centres undefined)	.	?	.	.	.	?
c1ccc2sc(SSc3nc4ccccc4s3)nc2c1	/	/	.	.[12.5 µM]	.	/
CC1(C)[C@H](Cc2cc(CN3CCCCC3)on2)C[C@@H]1NCc1ccccn1	.	?	.	?	.	112µM
O=C(c1nccc2ccccc12)N1CCC(n2cc(-c3nc(-c4ccccc4)no3)nn2)C1 (centres undefined)	44.7µM	28.2µM	.	?	.	?
CCN(CC)Cc1ccc2c(c1)CN(C(=O)c1cncc(Br)c1)CCO2	.	.	.	.	.	.
COc1ccc(-c2noc(CC3CCN(C(=O)c4cc(OC)cc(OC)c4)CC3)n2)cc1	.	35.5µM	.	.	?	?
CC(=O)N1c2ccccc2CC1c1nc(C(C)C)no1 (centres undefined)	?	.	.	.	.	.
O=c1cc(-c2ccncc2)oc2c(-c3ccc(CO)cc3)nccc12	.	?	.	.	.	?
Cc1ccc(C2Cn3nnc(C(=O)N4CCC(C(=O)NCC5CC5)CC4)c3CO2)cc1 (centres undefined)	25.1µM	.	.	.	.	.
COc1ccc(Nc2ccnc(N3CCCC(C(=O)NCc4ccccc4)C3)n2)cc1 (centres undefined)	/	40µM	.	?	?	35µM
CC1(COc2ccccc2)COc2ccc(C(=O)NCc3cccs3)cc2N1 (centres undefined)	.	112µM	.	.	.	?
COc1cccc(-c2ccc(CN3CCCC(N[S+](=O)([O-])c4c(C)noc4C)C3)cc2)c1 (centres undefined)	/	?	.	.	.	45µM
C=C1C(=O)O[C@@H]2[C@H]1CC(=O)[C@H](C)[C@@](O)(C(=O)/C=C/C)[C@H]2OC(=O)C(C)CC (some centres undefined)	/	/	.	9.3µM	/	/
CCOc1cc(=O)n2c(c1C(=O)NCc1cccc(F)c1)CCCCC2	.	.	.	.	.	.
COc1ccc(C(=O)NC2CCCN(c3cc(-c4ccccc4)[nH]n3)C2)cc1OC (centres undefined)	28.2µM	?	.	.	.	.
O=C(c1ccncc1)N1CCC(CCOc2ccc(F)cc2)C1 (centres undefined)	.	?	.	.	.	?
O=C(C1CN(c2ccc(F)cc2)C(=O)N1)N1CCN(Cc2ccccc2)CC1 (centres undefined)	.	25.1µM	.	.	?	28.2µM
COCc1nc2nccc(-c3ccc4c(c3)OCCCO4)n2n1	.	.	.	.	.	.
COc1ccccc1-c1cccc(CN2CCCC(C(=O)NCCCc3ccccc3)C2)c1 (centres undefined)	/	?	.	?	?	35µM
CC(C)S(=O)(=O)c1oc(-c2cccs2)nc1S(=O)(=O)c1ccc(F)cc1	/	/	.	?	14.1µM	/
O=C(COc1ccccc1)Nc1ccc([C@@H](O)[C@H]2COCC(=O)N2CCCc2ccccc2)cc1	.	79µM	.	.	.	?
O=C(CCCc1ccccc1)N1CCC(Cc2nc(-c3ccc(F)cc3)no2)CC1	.	?	.	.	.	?
COCCn1c(C)cnc1CC1CCCN(Cc2cccc(F)c2)C1 (centres undefined)	.	.	.	.	.	.
O=C1COc2ccc(-c3ccncc3)nc2CN1Cc1ccccc1F	.	?	.	.	.	89µM
CC1CCN(C(=O)[C@@H](C)C2CC[C@@]3(C)CC[C@H](NC(=O)c4cncnc4)[C@@H](C)[C@@H]3[C@H]2O)CC1 (some centres undefined)	.	.	.	.	.	.
SMILES	Luciferase inh	HEK cytotox	IP6K1 inhibitor	SNCA viab count	SNCA expr inh	3T3 cytotox
O=C1CC2(CCN(Cc3ccccc3)CC2)Oc2cc(Cl)ccc21	?	?	.	.	.	?
CNC(=O)CCn1ncc2cc(OCc3ccccc3-c3cccc(O)c3)ccc21	?	79µM	.	.	.	?
CNc1nccc(N2CCC(CC(=O)O)CC2)n1	.	.	.	.	.	.
O=C1CO[C@H]2CCN(Cc3cccs3)CC[C@@H]2N1Cc1ccccc1	.	?	.	.	.	?
COc1ccc(-c2nc(C(=O)Nc3cccc(C(C)=O)c3)nn2-c2ccc(Cl)cc2)cc1	/	/	.	.	.	/
O=C(Nc1ccccc1)[C@@H]1C[C@@H](c2cccc(C(F)(F)F)c2)N(CC2CCOCC2)C1	.	56.2µM	.	.	?	?
O=C(NCC1CCCCC1)c1nc2sccn2c1-c1ccccc1	/	?	.	?	?	28.2µM
COc1cccc(-c2cccc(C(=O)N3CCCC3C(=O)NCc3ccc4c(c3)OCO4)c2)c1 (centres undefined)	/	?	.	.[12.5 µM]	?	?
COc1ccc(C(=O)N2CCCC3(C2)NC(=O)N(Cc2ccc(C)cc2)C3=O)cc1OC (centres undefined)	.	.	.	.	.	.
CCS(=O)(=O)c1ccc2oc([C@H]3CCN(Cc4cccc(Cl)c4)C3)nc2c1	.	44.7µM	.	.	.	?
CC(C)c1nc(-c2ccc(OC3CCN(C(=O)Cc4ccccc4F)C3)cc2)no1 (centres undefined)	/	35.5µM	.	.	.	?
COC(=O)c1ccc2nc(C[C@@H]3C[C@@H](C(C)C)[C@H](CNS(=O)(=O)c4ccccc4)C=C3C)[nH]c2c1	.	28.2µM	.	?	.	31.6µM
O=C1c2cnc(-c3ccccc3C(F)(F)F)nc2OCCN1Cc1ccccc1	.	?	.	.	.	.
COc1ccc(NC(=O)N2CCCC2c2nncn2C2CCCC2)c(OC)c1 (centres undefined)	.	.	.	.	.	?
CC1=C(C(=O)OC(C)C)C(c2ccccc2C)N2C(CC(=O)NCC3CC3)=CSC2=N1 (centres undefined)	.	10µM	.	.	.	?
O=C(N1CCN([S+](=O)([O-])c2ccccc2)CC1)N1CC2CC(C1)[C@H]1CCCC(=O)N1C2 (some centres undefined)	.	.	.	.	.	.
CC(C)NC(=O)C1CCCN1C(=O)c1cccc(-c2ccccn2)c1 (centres undefined)	/	.	.	/	/	.
O=C1COc2ccc(-c3ccc(F)cc3)nc2CN1Cc1ccccc1F	.	100µM	.	.	.	?
COc1cc(F)ccc1-c1cnc2n[nH]c(-c3ccc4c(c3)OCO4)c2n1	.	?	.	?	?	25.1µM
CC(=O)N1CCC(N2C(=O)c3c(c(C)nn3-c3ccccc3)C2C(C)C)CC1 (centres undefined)	/	.	.	/	/	?
Clc1cccc(-c2cnc([C@@H]3COCCN3Cc3ncc[nH]3)[nH]2)c1	.	.	.	.	.	.
